The target of experiment [1] is Cellular tumor antigen p53 (Homo sapiens) (UniProt P04637). Description: Primary qHTS for small molecule compounds that upregulate eGFP-tagged delta133p53alpha (in N-terminal) cells. (AID 2060322).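 Note: series mostly up to about 56 µM; 0% = DMSO vehicle and 100% = reference activator; nearly all actives have a fitted effect of over 75% in size.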 As to conditions: NCI-H358 eGFP-delta133p53alpha fluorescence, 24 h; activation: active compounds read high. The method, boiled down:
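NCI-H358 cells pre-induced 24 h with 10 ng/ml doxycycline to express N-terminal eGFP-delta133p53alpha, then dosed 24 h at 37C without doxycycline; fixed, Hoechst-stained, GFP intensity by laser scanning cytometry, normalized to DMSO (0%) and 57.5 uM 5-azacytidine (100%).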
(In qHTS, concentration-response curves come from the screen itself.)

The nature of experiment [2]: BET inhibitor-based combinations targeting novel dependencies in MECOM-rearranged (r) AML: OCI-AML3 cell line (AID 2202232). Note: nearly all actives have a fitted effect of over 35% in size. Note: potency is the fitted concentration of half-maximal effect. As to conditions: Potency: OCI-AML3 viability. The method, boiled down: (§1)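 AML cell lines seeded at 500 cells/well, treated with 11-point dose curves for 48 h. Viability by CellTiter-Glo luminescence, normalised to DMSO and empty wells; activity expressed as AUC and per-cell-line Z-transformed AUC.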

The nature of experiment [3]: BET inhibitor-based combinations targeting novel dependencies in MECOM-rearranged (r) AML: MV-4-11 cell line (AID 2202233). Note: nearly all actives have a fitted effect of over 45% in size. Note: potency is the fitted concentration of half-maximal effect. The method, boiled down: (§2)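 Cells at 500/well were exposed for 48 hr to MIPE v5.0 drugs as 11-point dose curves. Viability was read by CellTiter-Glo luminescence and normalized to DMSO and empty-well controls. Activity was expressed as AUC and per-cell-line Z-AUC.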

Experiment [4] can be described thus: BET inhibitor-based combinations targeting novel dependencies in MECOM-rearranged (r) AML: HNT-34 cell line (AID 2202234). Note: nearly all actives have a fitted effect of over 35% in size. Note: potency is the fitted concentration of half-maximal effect. The method, boiled down: as §2
Experiment [5] is described as follows: BET inhibitor-based combinations targeting novel dependencies in MECOM-rearranged (r) AML: UCSD-AML1 cell line (AID 2202235). Note: nearly all actives have a fitted effect of over 40% in size. Note: potency is the fitted concentration of half-maximal effect. The gist of the method:
as §2

Experiment [6] in a line: BET inhibitor-based combinations targeting novel dependencies in MECOM-rearranged (r) AML: AML-191 cell line (AID 2202236; note: nearly all actives have a fitted effect of over 35% in size; note: potency is the fitted concentration of half-maximal effect). The gist of the method: as §1
The nature of experiment [7]: BET inhibitor-based combinations targeting novel dependencies in MECOM-rearranged (r) AML: AML-194 cell line (AID 2202237;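 note: plate controls were vehicle wells for no effect and wells without cells for full effect; nearly all actives have a fitted effect of over 40% in size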). The gist of the method:
as §1

A short description of experiment [8]: BET inhibitor-based combinations targeting novel dependencies in MECOM-rearranged (r) AML: SET-2 cell line (AID 2202231).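 Note: plate controls were DMSO treated cells for no effect and wells without cells for full effect; nearly all actives have a fitted effect of over 35% in size.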 The note with it: SET-2 AML cells viability, CellTiter-Glo luminescence, 48 h; viability: active compounds read low, series mostly up to about 46 µM. The gist of the method: as §1

The results in this text go back to PubChem BioAssay (NCATS).

Results filed as inconclusive are left out. Values without a mark were called inactive. Active and inactive are the calls of the source. Calls come from the whole dose curve; as a rule, active = well fitted curve in the direction sought with a large enough effect; inconclusive = small, poorly fitted or top-dose-only effect, or another doubt; inactive = no such curve, though single readings can be large; an effect the other way counts as inactive or inconclusive.

Cellular tumor antigen p53 (Homo sapiens), sequence (P04637 whole entry, looked up): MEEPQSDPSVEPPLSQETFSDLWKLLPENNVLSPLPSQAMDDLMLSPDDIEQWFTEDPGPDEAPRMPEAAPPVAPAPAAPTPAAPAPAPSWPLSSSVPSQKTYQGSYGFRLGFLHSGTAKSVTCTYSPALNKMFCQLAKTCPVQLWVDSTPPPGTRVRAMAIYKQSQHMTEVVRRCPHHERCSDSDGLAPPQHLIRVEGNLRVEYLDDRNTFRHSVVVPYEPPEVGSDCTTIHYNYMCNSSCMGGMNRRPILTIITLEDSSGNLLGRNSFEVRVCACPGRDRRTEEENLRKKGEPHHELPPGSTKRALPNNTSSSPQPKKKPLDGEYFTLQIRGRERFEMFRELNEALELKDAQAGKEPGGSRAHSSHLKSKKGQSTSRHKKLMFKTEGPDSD

`CC(Cc1ccc(O)c(O)c1)(NN)C(=O)O` (centres undefined): the activation in experiment [1] is -5.67%. Also, the Potency entry in experiment [2], in experiment [3], in experiment [4], in experiment [5], in experiment [6] and in experiment [7] was “inactive” each time.
On to `CCCc1nc(C(C)(C)O)c(C(=O)O)n1Cc1ccc(-c2ccccc2-c2nn[nH]n2)cc1`, for which the activation in experiment [1] was -5.2%. For the same molecule, the Potency entry in experiment [2], in experiment [3], in experiment [4], in experiment [5], in experiment [6] and in experiment [7] was “inactive” each time.
For `CN1c2cc(O)c(N=NC(N)=O)cc2CC1S(=O)(=O)O` (centres undefined), the activation in experiment [1] was 16.4%. The viability (usually a read-out of living cells in per cent, often relative to untreated cells) in experiment [8] was 89.9%. Also, the Potency result in experiment [6] and in experiment [7] was “inactive” each time.
With `COc1cc([C@H]2Oc3cc([C@H]4Oc5cc(O)cc(O)c5C(=O)[C@@H]4O)ccc3O[C@@H]2CO)ccc1O`, the activation in experiment [1] is -20.1%. Further, in experiment [8], the viability is 119%. Further, in experiment [7], the Potency entry is “inactive”.
As to `COC(=O)C1=C(C)NC(C)=C(C(=O)OCCN2CCN(C(c3ccccc3)c3ccccc3)CC2)C1c1cccc([N+](=O)[O-])c1` (centres undefined), the activation in experiment [1] is -17.6%. Besides, the Potency was 20.9 µM (active) in experiment [2], 18.6 µM (active) in experiment [3], 23.5 µM (active) in experiment [4] and 26.3 µM (active) in experiment [6]. Also, the Potency result in experiment [5] is “inactive”.
With `CC(C)(C)COc1ccc(-n2cc(C(=O)O)cn2)cc1C#N`, the activation in experiment [1] was -16.6%. Further, the Potency in experiment [2] is 10.5 µM (active). Besides, the Potency result in experiment [3], in experiment [4] and in experiment [7] was “inactive” in each case.
Turning to `O=C(O)[C@H](Cc1c[nH]c2ccccc12)N1C(=O)c2ccccc2C1=O`, in experiment [1], the activation is -29%. Moreover, the Potency result in experiment [2], in experiment [3], in experiment [4], in experiment [6] and in experiment [7] was “inactive” in each case. In experiment [5], the Potency is 3.32 µM (active).
